B2AR arrestin: recruits beta-arrestin to the human beta2-adrenergic receptor. P07550. beta-arrestin recruitment to beta2AR, cell-based reporter. Potency, µM (highest dose often 46.1 µM), without a hit: at the highest dose activation, hits mostly activators. 330,000 compounds, 0.02% hits;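 also: potency is read from the fitted curve at half-maximal effect; 0% = DMSO controls and full agonism = EC100 isoproterenol or metaproterenol; nearly all actives have a fitted effect of over 65% in size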
Target sequence (P07550 whole entry, looked up): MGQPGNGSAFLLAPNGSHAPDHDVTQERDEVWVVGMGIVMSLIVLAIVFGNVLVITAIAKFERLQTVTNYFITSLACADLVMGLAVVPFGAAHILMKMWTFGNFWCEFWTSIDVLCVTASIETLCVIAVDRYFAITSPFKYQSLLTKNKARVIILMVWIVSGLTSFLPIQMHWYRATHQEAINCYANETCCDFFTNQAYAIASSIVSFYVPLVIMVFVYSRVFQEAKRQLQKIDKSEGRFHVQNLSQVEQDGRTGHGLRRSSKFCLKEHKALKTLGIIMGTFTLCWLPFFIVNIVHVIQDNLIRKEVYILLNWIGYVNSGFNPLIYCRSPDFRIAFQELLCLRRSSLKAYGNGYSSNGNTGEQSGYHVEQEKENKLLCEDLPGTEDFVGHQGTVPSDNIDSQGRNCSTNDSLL
ELG1 repair inh: ELG1-dependent DNA repair inhibition. HEK293T ELG1-luciferase reporter, luminescence, 16 h; DNA damage induced by 5-fluorouridine. Potency, µM (doses to about 46.1 µM), for inactives: at the top dose activity change, negative = inhibition, hits mostly inhibitors. 330,000 compounds, 2.3% hits. AID 504467; also: potency is read from the fitted curve at half-maximal effect; nearly all actives have a fitted effect of over 55% in size
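In this reporter screen, reduction of luminescence relative to DMSO vehicle indicated activity. Compounds and 5-fluorouridine were added together to 2,000 cells per well, incubated for 16 hr at 37 °C, then developed with ONE-Glo.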
RORg inh: inhibitors of mouse ROR gamma transcriptional activity. Drosophila S2 Gal4-RORgamma UAS-luciferase reporter, 20 h. P51450. Potency, µM (series often up to 53.6 µM), for inactives: top-dose activity change, negative = inhibition, actives largely listed as inhibitors. 310,000 compounds, 5.4% hits; also: potency is read from the fitted curve at half-maximal effect; nearly all actives have a fitted effect of over 60% in size
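Luminescence from a UAS-regulated Photinus luciferase reporter in stably transfected Drosophila Schneider cells is measured; decreased signal marks ROR gamma inhibition. Fusion expression is induced by 700 uM copper sulfate for 20 hr.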
TSHR antag: blocks TSH signaling through the human TSH receptor | P16473 | TSHR-expressing cells, TSH-stimulated cAMP HTRF, 2 h; hits give low values | activity change, negative = inhibition, % at 11.5 µM | 330,000 compounds, 0.2% hits | AID 504810;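 active = activity change below a set negative limit, meaning inhibition stronger than a set level, cut at about -70% in these data; inconclusive = activity change between two set negative limits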
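TSHR-expressing cells were treated with compounds, then stimulated with TSH at EC80 (4nM final) for 2 hours at 37 deg C. Cellular cAMP was measured by HTRF competition between lysate cAMP and cAMP-d2 for a cryptate-labelled anti-cAMP antibody.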
Gal4-VP16 FLuc: inhibits Gal4-VP16 luciferase reporter, ROR gamma counter-screen | 310,000 compounds, 3.5% hits | Drosophila S2 Gal4-VP16 UAS-luciferase, luminescence, 20 h | Potency, µM (top dose mostly 53.6 µM), inactives show at the highest dose activity, negative = inhibition, hits mostly inhibitors;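 also: Gal4-VP16 expression switched on by copper sulfate through the metallothionein promoter; potency is read from the fitted curve at half-maximal effect; nearly all actives have a fitted effect of over 50% in size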
* marks the source's active call; other numbers are inactive results; ? = inconclusive; · = no result given. Only some compounds are listed: those with a hit (about 7.5% of all), similar ones and a draw of the others. Unless noted, calls follow the shape of the dose curve; as a rule, active = well fitted curve in the direction sought with a large enough effect; inconclusive = small, poorly fitted or top-dose-only effect, or another doubt; inactive = no such curve, though single readings can be large; an effect the other way counts as inactive or inconclusive. Unless noted, % is scaled to controls: 0 for no effect and ±100 for the full control effect.

SMILES	B2AR arrestin	ELG1 repair inh	RORg inh	TSHR antag	Gal4-VP16 FLuc
CN1C[C@@H](C(=O)N[C@@]2(C)O[C@]3(O)C4CCCN4C(=O)[C@@H](Cc4ccccc4)N3C2=O)C=C2c3cccc4[nH]cc(c34)C[C@@H]21 (some centres not stated)	·	·	14.9%	·	6.2%
Nc1cc(Cl)c2nonc2c1[N+](=O)[O-]	0.1%	?	2µM*	?	2.82µM*
CCCCn1c(N)c(C(=O)NCc2cccs2)c2nc3ccccc3nc21	-0.2%	23.1µM*	11.8%	-1.5	-8.1%
CCC(=NCc1cc(OC)cc(OC)c1)c1c(O)n(C)c(=O)n(C)c1=O	-0.1%	20.6µM*	-13.8%	-25.0	?
C=C1C(O)C2OC3(CCC(/C=C/C(C)C4CC(C)=CC5(OC(CC(C)(O)C(=O)O)CCC5O)O4)O3)CCC2OC1C(O)CC(C)C1OC2(CCCCO2)CCC1C (configuration not stated)	·	·	0.004µM*	·	0.0112µM*
CCC(=NCc1ccc2c(c1)OCO2)c1c(O)n(C)c(=O)n(C)c1=O	0.1%	14.6µM*	38.5%	-16.5	?
CC(C)(COCC1CO1)COCC1CO1 (configuration not stated)	·	·	-0.7%	·	-21.3%
c1ccc(P(c2ccccc2)c2ccccc2)cc1	·	·	-21.7%	·	-10.9%
Cc1cc(C)n(-c2ccc(NN=C(C#N)C#N)cc2)n1	0.1%	0.0%	?	-29.4	10µM*
ClC(Cl)=C(Cl)Cl	·	·	-36.3%	·	1.1%
COC(C)C(O)(C(=O)OC1=CCN2CC[C@H](O)[C@H]12)C(C)C (some centres not stated)	·	·	-11.2%	·	2.0%
CCS(=O)(=O)Nc1ccc(C2=NN(C(=O)c3ccco3)C(c3ccc(Cl)o3)C2)cc1 (configuration not stated)	-0.5%	?	·	-5.1	·
COC(=O)[C@]12C(=O)C(C)=C(O)[C@@]1(C)C(C)=CC1[C@@]34CC[C@@H](OC(C)=O)C(C)(C)C3C(C[C@]12C)OC4=O (some centres not stated)	-0.5%	-1.5%	?	2.9	-5.5%
COc1cc(/C=C/[N+](=O)[O-])ccc1O	-0.2%	23.1µM*	4.47µM*	-10.2	3.16µM*
CCOC(=O)C(NC(=O)CC)(Nc1ccc(C(O)(C(=O)OCC)C(F)(F)F)cc1C)C(F)(F)F (configuration not stated)	3.8%	-25.8%	-1.8%	-3.5	-5.3%
COc1cc2c(cc1O)C[C@H]1NCCc3cc4c(c-2c31)OCO4	-1.1%	?	10µM*	-16.7	?
Clc1ccc(C(c2ccccc2Cl)C(Cl)(Cl)Cl)cc1 (configuration not stated)	·	·	3.8%	·	4.8%
Cc1cc(NC(=O)CCl)nn1C	0.0%	-15.7%	-11.2%	-5.3	?
CCCCOCCCn1c(N)c(C(=O)OCCOC)c2nc3ccccc3nc21	2.8%	?	33.3%	17.8	-0.3%
COc1ccc(-n2c(/C=C/c3ccc(O)cc3)nc3ccccc3c2=O)cc1	0.1%	?	9.1%	23.9	-5.8%
CCBr	·	·	-7.4%	·	-1.2%
c1ccc(CCNCc2ccccc2)cc1	-0.7%	?	1.6%	-5.4	-4.7%
O=C(c1ccc2c(=O)n(Cc3ccc4c(c3)OCO4)c(=S)[nH]c2c1)N1CCC2(CC1)OCCO2	-0.2%	?	12.6µM*	3.3	?
O=C(NCc1cc(C(F)(F)F)ccc1Cl)c1cccc2c1C(=O)c1ccc(Cl)cc1S2(=O)=O	0.0%	?	·	-10.6	·
CC#C[C@]1(O)CC[C@H]2C3C=C(C)C4=CC(=O)C=C[C@]4(C)[C@H]3[C@@H](O)C[C@@]21C (some centres not stated)	·	·	41.6%	·	2.2%
CCN(CC)S(=O)(=O)c1ccc(NN=C(C#N)C#N)cc1	-1.6%	?	2.4%	-70.3*	?
COC(=O)c1nc(-c2ccc3c(n2)C(=O)C(N)=C(OC)C3=O)c(N)c(-c2ccc(OC)c(OC)c2O)c1C	-0.5%	2.06µM*	-12.9%	-13.9	4.0%
COc1cccc(-n2c(/C=C/c3ccc(O)c(O)c3)nc3ccccc3c2=O)c1	0.6%	8.2µM*	-43.8%	31.5	-7.6%
COc1ccccc1OCCCn1cc(C=O)c2ccccc21	0.1%	?	?	-20.4	0.002µM*
